Screens (PubChem)
Compounds with a hit are over-represented: about 7.5% of the library has one in this group of screens.
SMN2 splice enh = SMN2 splice variant enhancement. AID 1458. HEK293 SMN2-luciferase splicing reporter, luminescence, 30-36 h. hit rate 2.8% among 210,000. Potency, µM (titrated, usually from 46.1 µM), inactives show at the top dose activity change, positive = activation, hits mostly activators; further: % of control where 0% means no effect; nearly all actives have a fitted effect of over 55% in size
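HEK293 cells carry an SMN2 minigene-luciferase reporter in which exon 7 inclusion puts luciferase in frame. Cells were seeded at 2000 cells/well, attached for 10-12 hours, then exposed to compounds for 30-36 hours at 37C before ONE-Glo luminescence.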
FLuc counter = inhibits or activates purified firefly luciferase, miR-21 counter-screen; hit rate 6.9% among 360,000; Potency, µM (titrated, usually from 57.5 µM), inactives show at the top dose activity change, negative = inhibition, most hits filed as inhibitors; purified FLuc, Km substrates, luminescence inhibition;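 further: plate controls were vehicle for no effect and reference inhibitor for full effect; nearly all actives have a fitted effect of over 55% in size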
Target sequence (P08659 whole entry, looked up): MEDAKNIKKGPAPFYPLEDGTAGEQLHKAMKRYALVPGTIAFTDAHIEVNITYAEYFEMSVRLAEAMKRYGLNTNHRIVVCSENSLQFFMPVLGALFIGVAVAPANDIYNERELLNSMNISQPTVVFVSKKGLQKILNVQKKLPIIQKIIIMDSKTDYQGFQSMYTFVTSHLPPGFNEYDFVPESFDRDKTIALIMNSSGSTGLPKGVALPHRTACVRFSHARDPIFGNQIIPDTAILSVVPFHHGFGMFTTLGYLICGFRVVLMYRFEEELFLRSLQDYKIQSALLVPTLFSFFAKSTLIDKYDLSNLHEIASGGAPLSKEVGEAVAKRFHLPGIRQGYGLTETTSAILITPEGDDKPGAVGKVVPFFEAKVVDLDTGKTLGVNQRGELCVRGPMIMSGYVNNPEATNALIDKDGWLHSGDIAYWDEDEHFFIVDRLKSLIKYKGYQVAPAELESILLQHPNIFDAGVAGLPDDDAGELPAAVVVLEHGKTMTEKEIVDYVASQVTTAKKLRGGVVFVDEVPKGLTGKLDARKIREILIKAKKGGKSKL
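Biochemical qHTS of compounds, final roughly 60 µM downward over six points, against 10 nM purified firefly luciferase using Km concentrations of substrates (10 uM D-luciferin, 10 uM ATP) in Tris acetate pH 7.5 buffer; luminescence output.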
Rab9 promoter act = activators of Rab9 promoter; Potency, µM (doses to about 9.22 µM), for inactives: top-dose activation, negative = inhibition, actives largely listed as activators; hit rate 2.8% among 320,000; Huh7 Rab9 promoter-luciferase reporter, luminescence, 24 h; further: % of control where 0% means no effect; nearly all actives have a fitted effect of over 60% in size
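Promoter activation is measured as luciferase luminescence in Huh7 cells stably transfected with a Rab9 promoter–luciferase construct, following 24 h compound exposure at 37 °C and 10 min reagent incubation at ambient temperature.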
NPC1 promoter act = activators of NPC1 promoter. Potency, µM (highest dose often 9.22 µM), for the others: top-dose activation, usual class: activators. Huh7 NPC1 promoter luciferase reporter, 24 h. AID 485313. hit rate 2.4% among 320,000; further: % of control where 0% means no effect; nearly all actives have a fitted effect of over 60% in size
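Compounds in DMSO were transferred onto Huh7 NPC1-luciferase reporter cells pre-incubated 2 h; after 24 h at 37 °C, Amplite reagent was dispensed and luminescence recorded 10 min later.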
ELG1 genotoxic = genotoxicity induction in ELG1-luciferase HEK293T cells. Potency, µM (series often up to 46 µM), inactives show top-dose activity change, positive = activation, most hits filed as activators. HEK293T ELG1-luciferase reporter, luminescence, 16 h. hit rate 1.3% among 330,000. AID 504466; further: % of control where 0% means no effect; nearly all actives have a fitted effect of over 60% in size
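DMSO vehicle served as control against compound-treated ELG1-luciferase HEK293T cells; exposure lasted 16 hr at 37 °C and 5% CO2, followed by ONE-Glo luminescence detection after 30 min.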
The depositor's hits bear a star; ? = inconclusive; nt = no result given; [ ] = remark or other dose. The call rests on the fitted dose curve; in most records, active means well fitted curve in the direction sought with a large enough effect; inconclusive means small, poorly fitted or top-dose-only effect, or another doubt; inactive means no such curve, though single readings can be large; an effect the other way counts as inactive or inconclusive. Potency means the concentration at half of the fitted maximal effect.

SMILES | SMN2 splice enh | FLuc counter | Rab9 promoter act | NPC1 promoter act | ELG1 genotoxic
c1cncc(CSc2ncnc3nc[nH]c23)c1 | -3.7%[9.22 µM] | nt | nt | nt | nt
CCOC(=O)c1ccc(S(=O)(=O)NNC(=O)c2cccc(N(C)C)c2)cc1 | 14.6% | 19µM* | 17.6% | 4.5% | -0.3%
C=C1CC(C(=O)N/N=C/c2ccccc2)C1 | 28.0% | ? | 13.0% | 11.5% | -0.4%
COc1ccc(C(=O)N[C@H](C(=O)NCc2cccs2)C(C)C)cc1 | -21.2% | -1.5% | 8.6% | -1.6% | -0.9%
NC(=O)C1CCN(C(=O)COc2ccc3ccccc3c2Br)CC1 | nt | -19.0% | 0.5% | -0.7% | -4.4%
N/C(=N\OC(=O)c1cc(Br)ccc1Cl)c1cccnc1 | 19.1% | 21.3µM* | ? | ? | 12.0%
COc1ccc2nc(NC(=O)CCNC(=O)c3ccco3)sc2c1 | nt | 12µM* | 3.16µM* | 3.16µM* | ?
COc1ccccc1NC(=O)/C=C/c1ccc2c(c1)OCO2 | 11.2µM* | 6.75µM* | ? | 27.8% | 13.0%
Nc1nc(Nc2ccccc2Br)nc(C(F)(F)F)n1 | 3.7% | ? | 4.7% | 1.9% | ?
Cc1cc(Cl)ccc1OCc1nc(-c2ccc(O)cc2)n[nH]1 | 10.2% | 10.7µM* | -0.2% | -3.4% | -2.5%
COc1ccc(N2C(=O)C(Cl)=C(Nc3ccccc3O)C2=O)cc1 | -30.2% | ? | 5.5% | 2.7% | 13.3%
CN(C)S(=O)(=O)c1cccc(C(=O)Nc2ccccc2[N+](=O)[O-])c1 | 2.3% | ? | 11.0% | -1.5% | 0.4%
O=C(Nc1cccnc1)Nc1ccc2c(c1)OCO2 | ? | 12µM* | ? | ? | 16.5%
CCCCc1ccc(NC(=O)c2cnccn2)cc1 | 3.16µM* | 2.39µM* | 0.794µM* | 0.501µM* | ?
Cc1ccc(SCCC(=O)N2CCOCC2)cc1 | ? | ? | 23.4% | 26.0% | 8.4%
CC1CCCCC1NC(=O)CN(C)S(=O)(=O)c1ccc2c(c1)CCC(=O)N2 (stereo not drawn) | nt | 3.1% | -7.0% | -3.2% | 0.6%
S=c1[nH]nc(-c2ccccn2)n1/N=C/c1ccc(-c2ccccc2Br)o1 | ? | ? | -1.9% | 0.3% | -13.5%
CCOC(=O)C1CCN(S(=O)(=O)c2cc(-c3onc(C)c3C)ccc2OC)CC1 | nt | 4.1% | nt | nt | nt
NC(=O)C1CC(=O)N(c2ccc(OCc3c(F)cccc3Cl)cc2)C1 (stereo not drawn) | nt | -12.5% | 0.5% | -6.1% | 0.1%
C/C(=N\NC(=O)c1ccccc1O)c1ccc(NC(=O)c2ccccc2)cc1 | nt | 21.3µM* | ? | ? | 16.6%
O=C(Nc1cc(S(=O)(=O)N2CCOCC2)ccc1Cl)c1cc2ccccc2o1 | nt | nt | 1.9% | -6.2% | -1.5%
O=C(CCCn1c(=S)[nH]c2cc3c(cc2c1=O)OCO3)NCc1ccccc1Cl | nt | 3.6% | 3.1% | -3.2% | -0.2%[9.26 µM]
COc1cc(C(=O)N/N=C/c2cn(Cc3cccc(F)c3)c3ccccc23)ccc1O | nt | ? | 0.9% | -2.8% | 0.4%
COc1ccc(Nc2nccc(-c3cccc(N)c3)n2)cc1 | nt | 2.69µM* | ? | 1.78µM* | 0.2%
O=C(O)[C@@H]1CCCN1Cc1ccc2c(c1)OCO2 | -14.7%[9.22 µM] | nt | nt | nt | nt
SMILES | SMN2 splice enh | FLuc counter | Rab9 promoter act | NPC1 promoter act | ELG1 genotoxic
CC(C)Oc1cccc(-c2cc(C(=O)N3CCN(c4ncccn4)CC3)c3ccccc3n2)c1 | 29.1% | 1.35µM* | 17.5% | 24.1% | -11.9%
COc1ccc(N/N=C/c2c(C(=O)O)ccc3ccccc23)cc1 | nt | 9.53µM* | -38.1% | -38.4% | 5.9%
O=C(Nc1ccc(-c2nc3cccnc3s2)cc1)C1CCCO1 (stereo not drawn) | 1.12µM* | 0.601µM* | 0.1µM* | 0.126µM* | ?
O=C(CCC(=O)c1ccc(Oc2ccccc2)cc1)Nc1ccc(C(=O)O)cc1 | nt | 19µM* | -0.4% | -0.7% | -0.2%
CC(C)C(O)(C#CCN1CCCCCC1)c1ccccc1 (stereo not drawn) | nt | ? | -1.1% | 0.8% | -6.3%
CCN=C1S/C(=C\c2ccc(-c3cccc(C(=O)O)c3)o2)C(=O)N1CC | 3.55µM* | 0.757µM* | 0.398µM* | 0.631µM* | 1.64µM*
Cc1ccc(-n2c(C)cc(/C=C3\SC(=O)NC3=O)c2C)cc1 | nt | 2.69µM* | 0.708µM* | 2.51µM* | ?
CC(C)(C)c1ccc(C(=O)O/N=C(\N)c2ccccn2)cc1 | nt | 0.239µM* | -24.0% | -25.3% | -5.4%
N=c1oc2ccccc2cc1C(=O)Nc1ccc(F)cc1 | nt | 0.849µM* | 0.501µM* | 0.794µM* | 5.17µM*
CCCCC(=O)N1CCN(c2nc3ccc(Br)cc3s2)CC1 | nt | ? | -4.4% | 24.2% | 6.2%
Cc1ccc(NC(=O)COc2ccccc2C(=O)NCCc2ccccc2)cc1 | nt | 21.3µM* | 8.8% | 1.8% | -0.4%
O=C(Nc1ccc2nsnc2c1)c1ccc2c(c1)OCO2 | 5.62µM* | 1.35µM* | 0.447µM* | 0.631µM* | 1.16µM*
O=C1Nc2ccccc2Nc2ncccc21 | ? | 2.6% | 4.4% | -3.6% | -1.3%
Fc1ccc2nc(Nc3nc4c(F)cc(F)cc4s3)sc2c1 | nt | 8.49µM* | 21.7% | ? | 1.1%
Cc1nc(CCNS(=O)(=O)c2cccs2)cs1 | -11.7% | 4.8% | -1.2% | 1.9% | 0.4%
COC(=O)[C@@]1(Cc2ccc(F)cc2)[C@H]2c3cc(C(=O)N4CCCC4)n(CCCNc4ncc(C(F)(F)F)cc4Cl)c3C[C@H]2CN1C(=O)c1ccccc1 | -18.4% | 0.9% | -0.4% | -7.2% | -12.8%
CCOC(=O)c1cccc(-c2c(-c3ccccc3)ncc3cc(OC)c(OC)cc23)c1 | nt | ? | -0.9% | ? | 4.2%
Cc1ccc(S(=O)(=O)N(C)CC(=O)Nc2cc(C)ccn2)cc1 | nt | ? | 0.5% | -2.0% | 10.3µM*
Cc1ccc(NC(=O)/C=C/c2ccco2)cc1F | nt | 5.36µM* | nt | nt | nt
COC(=O)CNc1c(-c2ccccc2)nc2ccc(Br)cn12 | 29.1% | 7.57µM* | ? | ? | ?
O=[N+]([O-])c1ccc(-c2cn(-c3ccccc3F)c(=S)[nH]2)cc1 | 13.7% | 1.3% | 1.41µM* | ? | 10.3%
O=C(NCCc1ccccc1)Nc1cccc(Cl)c1 | 20.8% | 16.9µM* | ? | ? | 8.3%
Cc1cccc(NC(=O)c2cnc3scc(C)n3c2=O)c1 | 12.6µM* | 8.49µM* | 3.16µM* | 3.16µM* | 16.2%
CCC(=O)NCc1csc(-c2cccs2)n1 | nt | -7.8% | ? | 20.2% | 9.7%
Cc1ccccc1NC(=O)CN1C(=O)c2ccccc2C1=O | nt | -4.7% | -5.8% | 2.1% | -1.8%
CCSC1=N/C(=C\c2ccc(C(=O)O)cc2)C(=O)S1 | -2.8% | 9.53µM* | 1.8% | -1.9% | -2.8%
O=C1CCNc2ccc(-c3ccccc3)cc21 | ? | 15.1µM* | 21.5% | ? | ?
COc1cccc(C(=O)OCC(=O)N2CCc3ccccc32)c1OC | nt | 10.7µM* | 27.1% | 20.2% | ?
O=C(/C=C/Nc1cccc(C(F)(F)F)c1)c1ccc(Oc2ncccn2)cc1 | -10.5% | 12µM* | ? | ? | 0.0%
